Bioassay records as filed in PubChem BioAssay.
This excerpt belongs to a sample that is enriched for hits.
Shiga inhibitor: blocks Shiga toxin action in Vero cells. Vero cells, Shiga toxin protein synthesis inhibition reporter. inhibition, % at 38.7 µM. 290,000 compounds, 9.2% hits. AID 2315; in the data active means inhibition mostly above about 28%, no sharp cut-off; inactive means mostly below about 43%; further: 0% is about no effect
TbPYK inhibitor: blocks Trypanosoma brucei pyruvate kinase; Q57TT1; TbPYK enzyme, Kinase-Glo Plus ATP luminescence, 45 min; Potency, µM (doses to about 76.8 µM), inactives show at the highest dose activity, negative = inhibition, hits mostly inhibitors; 410,000 compounds, 0.12% hits; AID 624173; active means well fitted curve in the direction sought with a large enough effect; inconclusive means small, poorly fitted or top-dose-only effect, or another doubt; inactive means no such curve, though single readings can be large; an effect the other way counts as inactive or inconclusive; further: potency means the concentration at half of the fitted maximal effect; on the % scale 0 is the no-effect control and ±100 the full control effect; nearly all actives have a fitted effect of over 50% in size
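ADP (130 uM final) triggers the TbPYK reaction after compound addition; incubation is 45 min at room temperature. Kinase-Glo Plus is then added and luminescence imaged. Normalized data are fitted to concentration-effect curves.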
LmPK inhibitor: LmPK (Leishmania mexicana) enzyme inhibition; purified LmPK, Kinase-Glo ATP luminescence, 1 h; Q27686; Potency, µM (doses to about 57.5 µM), for inactives: top-dose activity change, negative = inhibition, hits mostly inhibitors; 290,000 compounds, 0.37% hits; active means well fitted curve in the direction sought with a large enough effect; inconclusive means small, poorly fitted or top-dose-only effect, or another doubt; inactive means no such curve, though single readings can be large; an effect the other way counts as inactive or inconclusive; further: potency means the concentration at half of the fitted maximal effect; on the % scale 0 is the no-effect control and ±100 the full control effect
Target sequence (Q27686 whole entry, looked up): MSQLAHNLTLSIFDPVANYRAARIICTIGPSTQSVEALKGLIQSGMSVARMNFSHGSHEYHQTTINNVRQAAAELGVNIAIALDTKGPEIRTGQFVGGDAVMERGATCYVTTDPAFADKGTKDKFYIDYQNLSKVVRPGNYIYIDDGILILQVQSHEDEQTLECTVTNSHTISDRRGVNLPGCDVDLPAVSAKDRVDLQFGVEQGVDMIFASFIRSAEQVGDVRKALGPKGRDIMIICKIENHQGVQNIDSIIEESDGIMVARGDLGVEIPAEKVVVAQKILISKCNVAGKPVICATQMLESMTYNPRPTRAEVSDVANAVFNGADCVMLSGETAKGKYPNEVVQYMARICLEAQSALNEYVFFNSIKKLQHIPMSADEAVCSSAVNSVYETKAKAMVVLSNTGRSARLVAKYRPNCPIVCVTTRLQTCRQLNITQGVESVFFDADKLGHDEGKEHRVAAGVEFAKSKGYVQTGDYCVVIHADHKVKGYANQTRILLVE
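qHTS format; LmPK 0.1 nM; substrates PEP 0.5 mM and ADP 0.1 mM. One-hour room-temperature incubation, then coupled luciferase luminescence; 0.5 nM enzyme wells mark activation.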
NS1 inh: influenza NS1 inhibition; Potency, µM (doses to about 46.1 µM), for inactives: at the highest dose activity, positive = more growth; 270,000 compounds, 0.4% hits; further: potency means the concentration at half of the fitted maximal effect; actives are rising curves; nearly all actives have a fitted effect of over 50% in size
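Recovery from NS1-induced slow growth read by OD600 in budding yeast switched to galactose assay medium (pH 6.0, -URA) at 1:100 dilution. Compound 23 nl per well; the matching strain lacking NS1 serves as control.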
CHX counter: counter-screen for Shiga toxin inhibitors: cycloheximide protein synthesis inhibition. max response, %. AID 2314. 300,000 compounds, 12% hits. cell reporter, cycloheximide protein synthesis inhibition counterscreen; in the data active means max response mostly above about 13%, no sharp cut-off; inactive means mostly below about 14%; further: read at 38.3 µM for the half of the compounds with a filed dose; 0% is about no effect
SARS PLpro yeast-1: blocks SARS-CoV papain-like protease in a yeast assay; Potency, µM (doses to about 32.9 µM), without a hit: top-dose activity, positive = growth rescue, most hits filed as activators; 330,000 compounds, 0.19% hits; S. cerevisiae expressing SARS-CoV PLpro, growth rescue; further: potency means the concentration at half of the fitted maximal effect; 0% is about no effect; nearly all actives have a fitted effect of over 55% in size
SARS PLpro yeast-2: Validates SARS-CoV PLpro inhibitor hits in yeast; shares compounds with SARS PLpro yeast-1; yeast expressing SARS-CoV PLpro, growth phenotype rescue; calls only; 1,000 compounds, 19% hits; call rule not given here
* hit, by the source's call; [ ] = dose if it differs, or a comment. Unless noted, the call rests on the fitted dose curve.

For CCn1c(SCC(=O)Nc2ccc(N3CCOCC3)cc2)nnc1C1CC1 the results were TbPYK inhibitor 5% and SARS PLpro yeast-1 -1%.
For CC(C)C[C@H](NC(=O)[C@H](CCc1ccccc1)NC(=O)CN1CCOCC1)C(=O)N[C@@H](Cc1ccccc1)C(=O)N[C@@H](CC(C)C)C(=O)[C@@]1(C)CO1 the results were TbPYK inhibitor -12%.
Screening O=C(CNS(=O)(=O)c1ccc2ccccc2c1)OCc1csc(-c2ccccc2)n1 returned Shiga inhibitor 19, TbPYK inhibitor -5%, LmPK inhibitor -4%, NS1 inh -17%, CHX counter 20*, SARS PLpro yeast-1 3.2µM* and SARS PLpro yeast-2 inactive.
`Cc1c(C(=O)N(C)c2cccc(C(F)(F)F)c2)sc2nc3n(c(=O)c12)CCCCC3` gave TbPYK inhibitor -4%.
Screening COc1ccc(OC)c(C2/C(=C(/O)c3ccc(C)cc3)C(=O)C(=O)N2Cc2ccco2)c1 (stereo unspecified) returned Shiga inhibitor -1, TbPYK inhibitor 0%, LmPK inhibitor -1%, NS1 inh -3%, CHX counter -6, SARS PLpro yeast-1 10µM* and SARS PLpro yeast-2 inactive.
`CCc1ccc(NC(=O)CSc2nnc(-c3cnccn3)n2C)cc1` gave Shiga inhibitor -4, TbPYK inhibitor -11%, LmPK inhibitor 1%, NS1 inh 20%, CHX counter 9 and SARS PLpro yeast-1 2%.
Screening O=C(N/N=C\c1cccc([N+](=O)[O-])c1O)C1COc2ccccc2O1 (stereo unspecified) returned Shiga inhibitor -7, TbPYK inhibitor -2%, LmPK inhibitor -7%, NS1 inh -38%, CHX counter -4, SARS PLpro yeast-1 13µM* and SARS PLpro yeast-2 inactive.
Screening O=C(O)c1ccc(-c2nnc(-c3ccc([N+](=O)[O-])cc3)o2)cc1 returned Shiga inhibitor -10, TbPYK inhibitor 3%, LmPK inhibitor 2%, NS1 inh 18%, CHX counter 9 and SARS PLpro yeast-1 4%.
`NC(=S)N/N=C\c1ccccc1OCc1ccccc1` gave Shiga inhibitor -16, TbPYK inhibitor 6%, LmPK inhibitor 0%, NS1 inh 10%, CHX counter -3, SARS PLpro yeast-1 11µM* and SARS PLpro yeast-2 active.
`Cc1nnsc1C(=O)N/N=C/c1ccc2ccccc2c1O` gave Shiga inhibitor 20, TbPYK inhibitor -6%, LmPK inhibitor 6%, NS1 inh 9%, CHX counter 0, SARS PLpro yeast-1 1µM* and SARS PLpro yeast-2 inactive.
CC(=O)NC(c1ccc(C)cc1)c1cc(Cl)c2cccnc2c1O (stereo unspecified) was read as Shiga inhibitor -7, TbPYK inhibitor -4%, LmPK inhibitor 0%, NS1 inh -41%, CHX counter -2, SARS PLpro yeast-1 inconclusive and SARS PLpro yeast-2 active.
For CN(CC(=O)Nc1c(Cl)cccc1Cl)C(=O)c1cc(S(=O)(=O)N(C)C)ccc1N1CCCC1 the results were TbPYK inhibitor -13%, SARS PLpro yeast-1 inconclusive and SARS PLpro yeast-2 inactive.
CCOc1ccccc1NC(=O)N1CCN(Cc2nc3ccc(C)cc3o2)CC1 was read as TbPYK inhibitor -1%.
`Oc1c(CN2CCOCC2)cc(COCc2ccccc2)c2cccnc12` gave Shiga inhibitor 26, TbPYK inhibitor -23%, LmPK inhibitor 0%, NS1 inh -83%, CHX counter 28* and SARS PLpro yeast-2 active.
CC(=O)Nc1cc2c(cc1Cl)-c1ccccc1C2O (stereo unspecified) was read as TbPYK inhibitor 0%.
`O=C(CCn1c(=O)oc2ccccc21)NC1=NCCS1` gave Shiga inhibitor -2, TbPYK inhibitor -5%, LmPK inhibitor 11%, NS1 inh 2%, CHX counter -2, SARS PLpro yeast-1 inconclusive and SARS PLpro yeast-2 inactive.
COc1ccc2c(C(=O)NCc3ccc4c(c3)OCO4)c(-c3ccc(S(C)(=O)=O)cc3)sc2c1 was read as TbPYK inhibitor 2% and SARS PLpro yeast-1 -15%.
